Rows were chosen to be rich in hits. Some 3.6% of all compounds tested hit in one or more screens of this group.
TSG101-PTAP inh = blocks PTAP binding to human TSG101, validation. AID 1347069. Fluorescence polarization, FITC-PTAP peptide/Tsg101, 20 min. Potency, µM (top dose mostly 115 µM), most hits filed as inhibitors. 44,000 tested, under 10 active; note: potency is the fitted concentration of half-maximal effect; 0% is about no effect
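Steps: Tsg101 binding domain (10 uM final) in HEPES pH 7.5/NaCl/Tween 20/EDTA/TCEP; add compound; add FITC-PTAP peptide (50 nM final); incubate 20 min r.t.; read polarization.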
HTT-AS act = HTT-AS promoter activation; HEK293 HTT-AS promoter firefly luciferase reporter, 24 h; response scale: percent change from vehicle, -100% = no light; Potency, µM (highest dose often 57.5 µM), inactives show at the top dose activity change, positive = activation, usual class: activators; 0.24% of 48,000 active; AID 1508624; note: potency is the fitted concentration of half-maximal effect; nearly all actives have a fitted effect of over 55% in size
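Quantitative HTS used concentration series of up to 57.5 uM final on HEK293 luciferase reporter cells, 24 h at 37 degrees C. Readout was Dual-Glo firefly luminescence.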
HTT promoter inh = inhibits huntingtin promoter activity. HEK293 HTT promoter firefly luciferase reporter, 24 h. Potency, µM (highest dose often 57.5 µM), for inactives: at the highest dose activity change, negative = inhibition, actives largely listed as inhibitors. 0.93% of 48,000 active. AID 1508623; note: potency is the fitted concentration of half-maximal effect; nearly all actives have a fitted effect of over 50% in size
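HEK293 cells carrying firefly luciferase reporters were seeded at 2,500 per well in Opti-MEM and cultured for 24 h. They were then treated with compounds at up to 57.5 uM final for 24 h at 37 degrees C before Dual-Glo luminescence readout.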
GALK inh = GALK (human) enzyme inhibition; recombinant GALK, Kinase-Glo ATP luminescence, 1 h; Potency, µM (highest dose often 57.5 µM), for inactives: top-dose activity, negative = inhibition, most hits filed as inhibitors; 44,000 tested, under 10 active;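 note: plate controls were full GALK reaction for no effect and reaction lacking GALK for full effect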
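5 nM GALK with 35 µM ATP and 100 µM galactose in HEPES pH 8.0, MgCl2, NaCl, DTT, BSA; 1 h RT reaction, remaining ATP detected by Kinase-Glo Plus luminescence after 10 min; qHTS concentration series.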
B2AR arrestin ag = beta-arrestin recruitment by human beta2-adrenergic receptor ligands; P07550; HTLA Tango cells, beta-arrestin recruitment, luciferase luminescence, 18 h; Potency, µM (highest dose often 46.1 µM), actives largely listed as activators; 44,000 tested, under 10 active; AID 1347077;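 note: potency is the fitted concentration of half-maximal effect; 0% = DMSO and full agonism = EC100 isoproterenol or metaproterenol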
Target sequence (P07550 whole entry, looked up): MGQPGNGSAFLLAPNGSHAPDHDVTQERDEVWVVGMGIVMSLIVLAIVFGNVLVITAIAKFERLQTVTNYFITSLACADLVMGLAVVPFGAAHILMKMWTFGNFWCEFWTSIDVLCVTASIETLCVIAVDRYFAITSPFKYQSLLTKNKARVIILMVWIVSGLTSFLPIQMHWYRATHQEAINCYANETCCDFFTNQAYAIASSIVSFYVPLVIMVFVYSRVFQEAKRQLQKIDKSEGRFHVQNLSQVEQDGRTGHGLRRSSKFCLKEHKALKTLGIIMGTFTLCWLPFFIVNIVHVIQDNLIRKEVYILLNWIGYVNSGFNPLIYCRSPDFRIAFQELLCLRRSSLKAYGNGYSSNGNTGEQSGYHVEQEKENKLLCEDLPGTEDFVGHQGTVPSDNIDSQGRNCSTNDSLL
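First, Tango cells carrying beta2-AR and beta-arrestin fusions received compound up to 46 microM. After 18 hr at 37 degrees C, luciferase substrate was added for 15 minutes, then luminescence gave %Activity for curve fitting.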
GPR32 ag = GPR32 (DRV1) agonism, beta-arrestin recruitment | CHO-K1 GPR32 beta-arrestin PathHunter luminescence, 90 min; zero percent set by DMSO-only wells | 2.5% of 48,000 active | activation, % at 76.9 µM | O75388;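 active = activation of at least 60% and not above a set upper limit, about 1 call in 100 departs from these limits; inconclusive = activation of 40% to 60%, or above that upper limit; inactive = activation under 40%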; note: 0% is about no effect
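PathHunter beta-arrestin recruitment in CHO-K1 cells stably expressing ProLink-tagged GPR32. Cells were exposed to compound for 90 min at 37 C, then chemiluminescence was read after 1 h detection at ambient temperature; DMSO served as basal control.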
Starred values were filed as active, the others as inactive; [ ] = remark or other dose. Unless noted, calls come from the whole dose curve; as a rule, active = well fitted curve in the direction sought with a large enough effect; inconclusive = small, poorly fitted or top-dose-only effect, or another doubt; inactive = no such curve, though single readings can be large; an effect the other way counts as inactive or inconclusive.

What do the screens show for `O=C(Nc1ccccc1C(F)(F)F)C1CCN(c2nnc(-n3cccc3)s2)CC1`?
TSG101-PTAP inh: inactive; HTT-AS act: -7%; HTT promoter inh: -19%; GALK inh: 1%; B2AR arrestin ag: inactive; GPR32 ag: -7

What do the screens show for `COc1ccc(NC(=O)c2ccc(-c3nc(CSc4ccc(C)cc4)c(C)o3)cc2)cc1Cl`?
TSG101-PTAP inh: inactive; HTT-AS act: -8%; HTT promoter inh: 4.5µM*; GALK inh: 1%; B2AR arrestin ag: inactive; GPR32 ag: -4

What do the screens show for `Cc1cncn1CCc1nc2c3ccccc3nc(SCC(=O)Nc3ccc(F)cc3)n2n1`?
TSG101-PTAP inh: inactive; HTT-AS act: 7%; HTT promoter inh: -3%; GALK inh: 1%; B2AR arrestin ag: inactive; GPR32 ag: -10

How did CNCCC(Oc1ccccc1C)c1ccccc1 (stereo not given) do in these assays?
GPR32 ag: -13

How did COc1ccccc1OCCCSc1nc(-c2ccc(C(C)(C)C)cc2)nc2cc(=O)[nH]n12 do in these assays?
TSG101-PTAP inh: inactive; GALK inh: -1%; B2AR arrestin ag: inactive; GPR32 ag: 75*

What do the screens show for `Cc1cc(C)n2nc(SCC(=O)Nc3cccc(C(F)(F)F)c3)nc2n1`?
TSG101-PTAP inh: inactive; HTT-AS act: -33%; HTT promoter inh: inconclusive; GALK inh: 6%; B2AR arrestin ag: inactive; GPR32 ag: 61*

Results for Cc1ccccc1Nc1c(-c2cccc(N(C)C)c2)nc2ccc(Br)cn12 ?
TSG101-PTAP inh: inactive; HTT-AS act: 11µM*; HTT promoter inh: 46%; GALK inh: 2%; B2AR arrestin ag: inactive; GPR32 ag: -23

How did CC1(C)CC(O)CC(C)(C)N1[O] do in these assays?
HTT-AS act: -8%; HTT promoter inh: -9%

Results for CC(=O)N/N=C/c1ccc([N+](=O)[O-])o1 ?
HTT-AS act: 4%; HTT promoter inh: 9%; GPR32 ag: 68*

Results for Cc1cc(NC(=O)CN(C)S(=O)(=O)c2ccc3c(c2)CCCC(=O)N3)ccc1Br ?
TSG101-PTAP inh: inactive; HTT-AS act: -50%; HTT promoter inh: 25µM*; GALK inh: -5%; B2AR arrestin ag: inactive; GPR32 ag: 49

How did O=C1CSC(=O)N1C(CCc1ccncc1)COc1ccc(-c2cccc([N+](=O)[O-])c2)cc1 (stereo not given) do in these assays?
HTT-AS act: -65%; HTT promoter inh: inconclusive

What do the screens show for `Nc1nccc(Oc2ccc(NC(=O)c3c[nH]cc(-c4ccc(F)cc4)c3=O)cc2F)c1Cl`?
HTT-AS act: -41%; HTT promoter inh: inconclusive

What do the screens show for `COc1ccc(C(=O)Nc2ccc(-c3nc4ccccc4s3)cc2C)cc1Cl`?
TSG101-PTAP inh: inactive; HTT-AS act: 1µM*; HTT promoter inh: 57%; GALK inh: -2%; B2AR arrestin ag: inactive; GPR32 ag: -5

What do the screens show for `CCOC(=O)c1ccc(N2C(=O)c3[nH]nc(-c4ccc(OC)cc4)c3C2c2ccccc2Cl)cc1` (stereo not given)?
TSG101-PTAP inh: inactive; HTT-AS act: 0%; HTT promoter inh: -2%; GALK inh: 9%; B2AR arrestin ag: inactive; GPR32 ag: -6

Screening results as filed in PubChem BioAssay.
